Experimental data published in PubChem BioAssay (NCI).
About 83,000 compounds went through this panel and 20% of them were active in at least one assay; those are over-represented in the sample as a whole.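 Cells were grown in 96-well plates and exposed to the test compound at a single concentration for 48 hours; results are reported as percent growth, with values below 10 considered active.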 Activity calls are given as the source filed them.

Key:
Assay in all cases: NCI-60 one-dose screen, 48 h (100 = growth as untreated, 0 = no growth, -100 = all killed)
Conditions in all cases: 10 µM unless noted
[1] = tested on: NCI-H23 lung
[2] = tested on: NCI-H226 lung
[3] = tested on: NCI-H322M lung
[4] = tested on: HOP-62 NSCLC
[5] = tested on: NCI-H460 lung
[6] = tested on: HOP-92 NSCLC
[7] = tested on: 786-0 renal
[8] = tested on: COLO 205 colon
[9] = tested on: DU-145 prostate
[10] = tested on: K-562 leukemia
[11] = tested on: MALME-3M melanoma
[12] = tested on: MDA-MB-231 breast
[13] = tested on: RXF 393 renal
[14] = tested on: SF-268 CNS
[15] = tested on: SF-295 CNS
[16] = tested on: SF-539 CNS
[17] = tested on: UACC-257 melanoma
[18] = tested on: M14 melanoma
[19] = tested on: NCI-H522 lung
[20] = tested on: A549/ATCC NSCLC

Measured: growth

CN(C)c1ccc(C(=C2C=CC(=[N+](C)C)C=C2)c2ccc(N(C)C)cc2)cc1
active: [1] -19.9% | [2] -73.1% | [3] -42.2% | [4] -75.5% | [5] -39% | [6] -70.1% | [7] -96.2% | [8] -84.3% | [9] -91.8% | [10] -10.4% | [11] -81.4% | [12] -56.5% | [13] -92.2% | [14] -74.1% | [15] -55.2% | [16] -70.6% | [17] -62.7% | [18] -80.2%

O=C(Nc1ccc(Cl)c(Cl)c1)Nc1ccccc1O
inactive: [1] 64.9% | [2] 96.9% | [3] 87.3% | [4] 88.8% | [5] 79.5% | [19] 26.8% | [20] 37.2% | [7] 99.6% | [8] 85.3% | [9] 118% | [10] 48.7% | [11] 114% | [12] 82.5% | [13] 101% | [14] 92.9% | [15] 75.5% | [16] 91.5% | [17] 78.2% | [18] 58.4%

COc1ccc(/C=C2/C(=O)ON=C2C)cc1
inactive: [1] 112% | [2] 101% | [3] 118% | [4] 101% | [5] 107% | [6] 93.6% | [20] 103% | [7] 105% | [8] 104% | [9] 109% | [10] 100% | [12] 96.8% | [13] 102% | [14] 104% | [15] 110% | [16] 107% | [17] 100% | [18] 109%

COc1cc([C@@H]2c3cc4c(cc3[C@H](OC3OC5COC(c6ccccc6)OC5C(O)C3O)[C@H]3COC(=O)[C@H]23)OCO4)cc(OC)c1OC (stereo partly specified)
inactive: [1] 22.4% | [2] 75.9% | [3] 44.2% | [4] 29.6% | [5] 20.8% | [6] 37.7% | [7] 64% | [9] 57% | [10] 15.9% | [12] 66.3% | [13] 65.7% | [14] 29.3% | [15] 35.8% | [16] 19.4% | [17] 57.5% | [18] 33.2%
active: [8] -77.6%

NC(CS/C(Cl)=C/Cl)C(=O)O (stereo unspecified)
inactive: [1] 97.6% | [2] 86.9% | [3] 73.5% | [6] 83.3% | [19] 93.4% | [7] 105% | [10] 89.2% | [11] 89.6% | [12] 88.1% | [13] 105% | [14] 99.3% | [16] 104% | [17] 78.3% | [18] 58.2%
active: [4] -3.21% | [5] -45.9% | [15] 9.28%

Cc1nn(CCO)c(C)c1N=[N+]([O-])c1c(C)nn(CCO)c1C
active: [2] -28.5% | [6] -47.7% | [7] -82.3% | [8] -85.6% | [9] -9.05% | [10] -31.8% | [11] -59.9% | [17] -56.2% | [18] -61.6%
inactive: [1] 87% | [3] 98.5% | [4] 88.1% | [5] 76.3% | [20] 50.5% | [12] 98.6% | [14] 81.3% | [15] 100% | [16] 89.1%

O=C(Nc1cccc(C(F)(F)F)c1)Oc1ccc(Cl)c2cccnc12
active: [1] 8.91% | [19] -77.1% | [20] -1.52% | [11] -2.66% | [15] 4.11% | [17] -60%
inactive: [2] 86.3% | [3] 101% | [4] 76.8% | [5] 10.4% | [7] 88% | [8] 89.6% | [9] 39.6% | [10] 16.2% | [12] 22.7% | [13] 68.6% | [14] 15.1% | [16] 50.9% | [18] 24.9%

CCOc1ccc(C(C[N+](=O)[O-])Sc2ccccc2N)cc1 (stereo unspecified)
inactive: [1] 10.2% | [2] 78.6% | [3] 88.2% | [4] 92.1% | [5] 58.9% | [6] 82.7% | [8] 10.1% | [11] 68% | [12] 18.4% | [14] 120% | [15] 40.4% | [17] 59.2%
active: [7] -63.2% | [9] -19.9% | [10] 9.12% | [13] -65.3% | [16] -44.5% | [18] -41.2%

Cc1nnc(N/N=C/c2ccc([N+](=O)[O-])o2)[nH]c1=O
active: [6] -35.8% | [8] -56.5% | [11] -30.8% | [15] -40.4% | [16] -8.83%
inactive: [1] 22.6% | [2] 16.2% | [3] 16.6% | [4] 11.3% | [5] 11.3% | [20] 28.5% | [7] 14.9% | [9] 19.4% | [10] 10.7% | [12] 28.7% | [14] 19.4% | [17] 33.5% | [18] 26.2%

O=C(/C(Cl)=N/O)c1ccc(-c2ccccc2)cc1
active: [7] -80.7%
inactive: [1] 93.4% | [2] 88.7% | [3] 94.3% | [4] 96.4% | [5] 107% | [6] 82.1% | [8] 85.5% | [9] 109% | [10] 63.8% | [11] 24.8% | [13] 95.4% | [14] 101% | [15] 104% | [16] 96.4% | [17] 99.7% | [18] 96.7%

O=C(OC12CC3CC(CC(C3)C1)C2)c1ccc(NCc2cc(O)ccc2O)cc1
active: [1] -21.9% | [2] -63.6% | [4] -55.7% | [5] 3.32% | [6] -36.9% | [20] -21.9% | [7] -90% | [8] -71.2% | [10] -49.3% | [11] -93.5% | [12] -39.8% | [13] -60.8% | [14] -6.88% | [15] -14.7% | [16] -95.6% | [17] 5.57%
inactive: [3] 47.6% | [9] 19.9%

COC(=O)c1cc([N+](=O)[O-])cc([N+](=O)[O-])c1Cl
inactive: [1] 98.3% | [2] 102% | [3] 106% | [4] 102% | [6] 99.7% | [20] 101% | [7] 102% | [9] 66.1% | [10] 15.2% | [11] 49.5% | [12] 105% | [13] 91.4% | [15] 101% | [16] 102% | [17] 70.4% | [18] 20.5%
active: [19] -74% | [8] -64.1%

Cc1cc(C)c([I+]c2c(C)cc(C)cc2C)c(C)c1
inactive: [3] 46.5% | [9] 14.8%
active: [1] -29.1% | [2] -1.55% | [4] -78.3% | [5] 1.11% | [19] -66.8% | [20] 6.93% | [7] -89.6% | [8] -94.4% | [11] -51.6% | [12] -55.1% | [13] -36.7% | [14] -66.9% | [15] -33.7% | [16] -74.7% | [17] -49.6% | [18] -77.6%

CCCCCCCCCCCCN1C(C)=CS/C1=C\C=C\c1scc(C)[n+]1CCCCCCCCCCCC
inactive: [1] 10.8% | [2] 40.6% | [3] 96.8% | [4] 35.5% | [6] 36.8% | [20] 16.6% | [7] 37.3% | [9] 43% | [11] 29.9% | [12] 20.2% | [14] 40.3% | [16] 44.4% | [18] 30.5%
active: [19] 3.47% | [8] 8.86% | [10] 4.52% | [15] -21.5% | [17] -14.2%

CN(C)CCN(C)CC(C)(C)C(=O)/C=C/c1ccc(Cl)c(Cl)c1
active: [1] -83.2% [100 µM] | [2] -64.1% [100 µM] | [3] -98.4% [100 µM] | [4] -92.9% [100 µM] | [6] -89.4% [100 µM] | [19] -89.5% [100 µM] | [20] -82% [100 µM] | [7] -93.6% [100 µM] | [8] -90.3% [100 µM] | [9] -99.2% [100 µM] | [10] -21.1% [100 µM] | [11] -95.5% [100 µM] | [12] -98% [100 µM] | [13] -95.1% [100 µM] | [14] -54.8% [100 µM] | [15] -97.9% [100 µM] | [16] -99.3% [100 µM] | [17] -90.4% [100 µM] | [18] -92% [100 µM]

Cc1cc(C(=O)c2ccc(Cl)cc2)ccc1O
inactive: [1] 102% | [2] 90.1% | [3] 103% | [4] 85.7% | [6] 104% | [19] 72.5% | [20] 91.8% | [7] 79.7% | [8] 122% | [9] 98.2% | [10] 112% | [11] 112% | [12] 94.3% | [13] 75.7% | [14] 92.5% | [15] 90.3% | [16] 93% | [17] 115%

NC(=S)N/N=C\c1nccc2c(C(F)(F)F)cccc12
active: [2] -0.105% | [3] 4.15% | [4] -5.75% | [5] 0.121% | [19] -30.5% | [7] -24.7% | [10] 5.11% | [11] -10.4% | [14] 5.75% | [15] 7.98% | [16] 0.339% | [17] -23.9% | [18] -26.7%
inactive: [1] 13.4% | [8] 17.8% | [9] 12% | [12] 49.1% | [13] 16%
